Source: PubChem
Methyltransferases = Primary Screen for Target Class Profiling of Small Molecule Inhibitors of Methyltransferases | calls only at 40 µM | 25,000 compounds, 3.9% hits | AID 1745853, 2022 | purified enzyme, MTase-Glo SAH luminescence; active compounds read low; call rule not given here
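Each enzyme was reacted with SAM and its substrate, with compounds tested once at 40 uM; SAH formed was read by MTase-Glo luminescence.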
Of the large screens only hits and unclear results are named; the others gave an inactive call; ! = not active in a repeat. Many of the other results were omitted from the sample, so hits are more common in it than they were.

COc1ccc(CN2C(=O)c3cc4sccc4n3CC2(C)C(=O)NC2CCCCC2)cc1OC (stereo not drawn)	none
Cc1ccc(C(=O)O)c2c1N[C@H](c1cccc(Cl)c1)C1CC=CC21 (stereo partly drawn)	Methyltransferases active
C/C=C/c1ccc(O[C@@H]2O[C@H](CO)[C@@H](O)[C@H](O)[C@H]2O)c(OC)c1	none
COc1cccc(CN2C(=O)c3cc4sccc4n3CC2(C)C(=O)NC2CCC(C)CC2)c1 (stereo not drawn)	none
N#Cc1ccc(N2N=C3c4ccc(C(=O)O)cc4CC[C@@H]3[C@@H]2C2CCCC2)cc1Cl	Methyltransferases active
CC(C)OCCCn1c(=O)c2ccccc2n2c(SCC(=O)Nc3ccccc3F)nnc12	none
COC(=O)c1ncn2c1C(=O)N(c1ccc(OC)c(Cl)c1)C(C)(C(=O)NC1CCCC1)C2 (stereo not drawn)	none
CC1(C(=O)NC2CCCC2)Cn2c(nc3ccccc32)C(=O)N1Cc1cccs1 (stereo not drawn)	none
CCOC(=O)c1cc2n(n1)CC(C)(C(=O)NCc1ccccc1)N(Cc1ccccc1Br)C2=O (stereo not drawn)	none
Cc1cc(C)cc(NC(=O)c2cc3n(n2)CC(C)(C(=O)NC2CCCCC2)N(C)C3=O)c1 (stereo not drawn)	none
N#Cc1cnc2cnc(NCc3cccnc3)cc2c1Nc1ccc(F)c(Cl)c1	Methyltransferases active
Cc1ccc(C(=O)N2CCC3(CC2)N=C(c2cccc(Br)c2)NO3)s1	none
Cc1cc2c(N3CCCC3)nc(N3CCCC3)nc2n1C	Methyltransferases active
Cc1ccc(C(=O)Cn2nc3n(CC(C)C)c(=O)c4ccc(C(=O)NCC(C)C)cc4n3c2=O)cc1	none
COC(=O)N(C)Cc1cccc(N2CCN(C(=O)OC(C)(C)C)CC2)c1F	none
O=C1CCCCC(CNC(=O)C2(c3ccccc3)CC2)N1 (stereo not drawn)	none
CC(C)n1nc(CNC(=O)Cc2ccc(F)cc2)c2ccccc21	none
CC1CCCC(NC(=O)C2(C)Cn3c(cc4sccc43)C(=O)N2Cc2ccc(F)cc2)C1C (stereo not drawn)	none
Cc1ccc(NC(=O)CSc2nnc3n(CC(C)C)c(=O)c4ccc(C(=O)NC(C)C)cc4n23)cc1	none
CN1C(=O)c2cc(C(=O)NCCCN3CCCCC3)nn2CC1(C)C(=O)NC1CCCCC1 (stereo not drawn)	none
CC1=C2C3OC(=O)C(C)C3(O)CCC2(C)CCC1=O (stereo not drawn)	none
CC(C)CCn1c(=O)c2ccc(C(=O)NC3CCCC3)cc2n2c(=O)n(CC(=O)c3ccccc3)nc12	none
O=C(NCc1ccc2c(c1)OCO2)c1ccc2c(=O)[nH]c3c(C(=O)NCC4CCCO4)sc(=S)n3c2c1 (stereo not drawn)	none
Cc1cc(=O)oc2cc(NC(=O)[C@H](CCC(=O)O)NC(=O)[C@H](CC(C)C)NC(=O)[C@H](CC(C)C)NC(=O)OCc3ccccc3)ccc12	Methyltransferases active
Cc1ccc(NC(=O)Cn2nc3n(CCC(C)C)c(=O)c4ccc(C(=O)NC(C)C)cc4n3c2=O)cc1C	none
CO[C@H]1C(=O)N(C(C)C)[C@H]1C1CCN(S(=O)(=O)c2ccc3c(c2)CCC3)CC1	none
Cc1cccc(N2CCN(C(=O)CCc3nnc4n(CCc5ccccc5)c(=O)c5ccccc5n34)CC2C)c1 (stereo not drawn)	none
COc1cc2nc(-c3ccc(N4CCN(C)CC4)cc3)nc(NCCN3CCOCC3)c2cc1OC	none
Cc1cc2c(cc3n2CC(C)(C(=O)NC2CCCCCC2)N(CCN2CCCCCC2)C3=O)o1 (stereo not drawn)	none
CCN1C(=O)c2cc3ccccc3n2CC1(C)C(=O)NCC(=O)NCc1cccc(F)c1 (stereo not drawn)	none
Cc1ccc(N2C(=O)CSc3c(c4ccccc4n3C)C2C(=O)NCCC(C)C)cc1C (stereo not drawn)	none
COc1cccc(CNC(=O)CCc2nnc3n(CCCOC(C)C)c(=O)c4ccccc4n23)c1	none
O=C(Cn1c(=O)n2nc(-c3ccccc3)nc2c2ccccc21)N1CCN(c2ccc(F)cc2)CC1	none
CCCn1c(=O)c2ccccc2n2c(SCC(=O)NC3CCCCC3)nnc12	none
CC(C)Cn1c(=O)c2ccc(C(=O)NC3CCCCC3)cc2n2c(=O)[nH]nc12	none
Cc1c(C)n(Cc2ccc(-c3ccccc3C(=O)O)cc2)c2ccc(C(=O)N[C@@H](C)c3ccc([N+](=O)[O-])cc3)cc12	Methyltransferases active
CCC(C)NC(=O)CSc1nnc2n(CCc3ccccc3)c(=O)c3ccccc3n12 (stereo not drawn)	none
C=C1C(=O)OC2/C=C(\C)CC/C=C(\C)CC(OC(C)=O)C12 (stereo not drawn)	none
CCc1ccc(-c2cc3n(n2)CC(C)(C(=O)NC2CCCCC2)N(Cc2ccccn2)C3=O)cc1 (stereo not drawn)	none
O=C(CCCc1nnc2n3nc(-c4ccccc4)nc3c3ccccc3n12)N1CCN(C2CCCCC2)CC1	none
O=C(CCc1nnc2n(Cc3ccc(Cl)cc3)c(=O)c3ccccc3n12)N1CCC(N2CCCCC2)CC1	Methyltransferases active
CCCC1c2ccc(C)n2CCN1C(=O)Nc1ccccc1C (stereo not drawn)	none
COCCCN1C(=O)c2cc3ccccc3n2CC1(C)C(=O)NC1CCCCC1 (stereo not drawn)	none
CCc1ccc(N2C(=O)c3cc4ccc(OC)cc4n3CC2(C)C(=O)NC2CCCC2)cc1 (stereo not drawn)	none
CC1CCC(NC(=O)c2ccc3c(=O)nc4c(-c5ccc(Cl)cc5)n[nH]n4c3c2)CC1 (stereo not drawn)	none
CCCN1C(=O)c2c(C(=O)NCc3ccccc3Cl)ncn2CC1(C)C(=O)NCc1ccc(C)cc1 (stereo not drawn)	none
Cc1nc(Nc2n[nH]c3c2CN(C(=O)N[C@H](CN(C)C)c2ccccc2)C3(C)C)c2sccc2n1	Methyltransferases active
Cc1ccc(CN2CCC(CNc3cc(C4CC(O)C4)ncn3)CC2)o1 (stereo not drawn)	none
N#Cc1cnc2c(Cl)cc(NCc3cn(CCN4CCCCCC4)nn3)cc2c1Nc1ccc(F)c(Cl)c1	Methyltransferases active
CC(C)CC(NC(=O)OCc1ccccc1)C(=O)NC(CC(C)C)C(=O)NC(CCC(=O)O)C(=O)Nc1ccc2ccccc2c1 (stereo not drawn)	none
CC(C)C(NS(=O)(=O)c1ccc2c(c1)oc(=O)n2C)C(=O)N1CCN(c2ccc(F)cc2)CC1 (stereo not drawn)	none
Cc1cc(Nc2nc(N[C@@H](C)c3ccc(F)cc3)c(C#N)cc2F)n[nH]1	Methyltransferases active!
CCCN1C(=O)c2nc3ccccc3n2CC1(C)C(=O)NC1CCCC(C)C1C (stereo not drawn)	none
Cc1ccccc1Sc1ccc(/C=C2\SC(=S)NC2=O)cc1[N+](=O)[O-]	Methyltransferases active
CC(C)NC(=O)Cn1nc2n(C)c(=O)c3ccc(C(=O)NC4CCCCC4)cc3n2c1=O	none
CCN1C(=O)c2cc3ccccc3n2CC1(C)C(=O)NCC(=O)NCCCOC (stereo not drawn)	none
COc1cccc(OCCCN)c1-c1cc(Nc2cnc(C#N)cn2)n[nH]1	none
CN(CC(=O)Nc1ccc(Cl)cc1)S(=O)(=O)c1ccc2[nH]c3c(c2c1)CCCC3	none
CCCn1c(=O)c2ccc(Cl)cc2n2c(=O)n(CC(=O)Nc3cccc(Cl)c3)nc12	none
CCOC(=O)c1cc2n(n1)CC(C)(C(=O)NC1CCCC1)N(c1ccccc1F)C2=O (stereo not drawn)	none
CC(C)NC(=O)c1ccc2c(=O)n(C(C)C)c3nn(Cc4ccccc4F)c(=O)n3c2c1	none
CN1CCN2c3ccccc3Cc3ccccc3C2C1 (stereo not drawn)	none
CC(=O)NC(Cc1ccccc1)C(=O)O (stereo not drawn)	none
